Consider 40 compounds from PubChem BioAssay (EPA / NIEHS).

Each structure is given as a SMILES string. Active and inactive are the calls of the source. How the source made its calls: active means hit-call score of the fitted dose curve at least 0.9, where 1 is the maximum; inactive means score below 0.9.

Read-out in the experiment: Transforming growth factor beta 1 (TGFb1), TGFB1 (gene 7040)
The experiment in a line: BSK_KF3CT_TGFb1: BioMAP Diversity Plus: KF3CT Assay for Transforming growth factor beta 1 (TGFb1) Biomarker Activity (AID 2283072). The conditions noted are these: primary human keratinocytes with fibroblasts; actives raise or lower the signal. As to the method: BSK_KF3CT is a cell-based, multiplexed-readout assay that uses keratinocytes and foreskin fibroblasts, a human skin primary cell co-culture, with measurements taken at 24 hours after chemical dosing in a 96-well plate.BSK_KF3CT_TGFb1 is an assay component measured in the BSK_KF3CT assay. It measures TGF-b1 antibody related to regulation of gene expression using ELISA technology.Data from the assay component BSK_KF3CT_TGFb1 was analyzed into 1 assay endpoint. This assay endpoint, BSK_KF3CT_TGFb1, was analyzed with bidirectional fitting relative to DMSO as the negative control and baseline of activity. Using a type of binding reporter, gain or loss-of-signal activity can be used to understand changes in the signaling as they relate to the gene TGFB1. Furthermore, this assay endpoint can be referred to as a primary readout, because this assay has produced multiple assay endpoints where this one serves a signaling function. To generalize the intended target to other relatable targets, this assay endpoint is annotated to the growth factor intended target family, where the subfamily is transforming growth factor beta.
The levels of cell surface (or secreted, indicated by the prefix "s") biomarker endpoints were measured by ELISA. Overt cytotoxicity to cells in confluent adherent cultures (all systems other than the BT system) was assessed by measuring total protein levels using sulforhodamine B (SRB) staining in parallel cultures at the time of biomarker measurements, indicated as SRB endpoints. For proliferation assays for adherent cell types, individual cell types are cultured at sub-confluence and relative cell numbers quantified by SRB staining at time points optimized for each system (48 h: 3C and CASM3C systems; 72 h: BT and HDF3CGF systems; 96 h: SAg system). SRB was performed by staining cells with 0.1% SRB after fixation with 10% TCA and reading wells at 560 nm.Viability and proliferation of PBMC (T cells) was quantified by Alamar Blue reduction for the SAg and BT systems. For PBMC viability (referred to as PBMC Cytotoxicity within the assay endpoint names), cells were plated (75,000/well in a 96-well plate) and then chemical samples added for 1 h before addition of activators, SEB and TSST-1 (20 ng/mL final concentration each). Cells were incubated for 90 h. Then, Alamar Blue (20 uL/well) (Invitrogen, Cat DAL1100) was added for 6 h, and the plates were read with a fluorescence microplate reader at 546/580 nm (excitation/emission). For PBMC proliferation, cells were plated and activated as above but incubated for only 16 h prior to addition of Alamar Blue. Plates were read after 6 h.
Take `Cc1cn([C@H]2C[C@H](N=[N+]=[N-])[C@@H](CO)O2)c(=O)[nH]c1=O`: the outcome was inactive. The term AC50 denotes the concentration giving half of the maximal activity seen. For the compound `CC(C)(C)c1csc(-c2cc3cc(OCc4ccccc4CC(=O)O)ccc3o2)n1`, the AC50 is 10.8 µM (active). Take `CCCCCCCCOC(=O)c1cc(O)c(O)c(O)c1`: the AC50 is 8.45 µM (active).

As for `CN1C(=O)CC[C@H]1c1cccnc1`, the result was inactive. For the compound `CCCCCCCCCC(=O)O`, the result was inactive.

Consider `CN1C(=O)N(c2ccccc2Br)Cc2cnc(Nc3ccc4c(c3)OCC(CO)O4)nc21` (stereo not given), for which the AC50 is 15.3 µM (active). With `Cc1cccc2ccccc12`, the outcome was inactive. The same measure, in the same setting: the entry for `O=C(O)Cn1c(=O)n(Cc2ccc(Br)cc2F)c(=O)c2ccc(Cl)cc21` is “inactive”; for `Oc1ccccc1` it is “inactive”.

As for `CC(C)(C)c1cc(/C=C2\SC(N)=NC2=O)cc(C(C)(C)C)c1O`, the AC50 was 12.8 µM (active). On to `Cc1oc2c(NC(=O)c3c(Cl)cccc3Cl)cccc2c1C(C)(C)O`, for which the result was inactive. With `CN(C[C@@H](CC[N+]12CCC(C3CCCCC3)(CC1)CC2)c1ccc(Cl)c(Cl)c1)C(=O)c1cc(C(F)(F)F)cc(C(F)(F)F)c1`, the AC50 is 7.34 µM (active). Consider `C[C@]12CC[C@@H]3c4ccc(O)cc4CC[C@H]3[C@@H]1CC[C@H]2O`, for which the result was inactive. As for `CC(C)(c1cc(Br)c(O)c(Br)c1)c1cc(Br)c(O)c(Br)c1`, the half-maximal activity concentration (AC50) is 1.69 µM (active). The same measure, in the same setting: the figure for `Cc1cc(F)ccc1-c1cc(N2CC[C@@H](O)[C@H]2CO)ncc1N(C)C(=O)C(C)(C)c1cc(C(F)(F)F)cc(C(F)(F)F)c1` is 25.1 µM (active). With `O=c1c(-c2ccc(O)cc2)coc2cc(O)cc(O)c12`, the result was inactive. Still for that read-out and setting: the entry for `CCCCOC(=O)c1ccc(O)cc1` is “inactive”; for `CC1=CC(=O)/C(=C(/C)O)C(=O)O1` it is “inactive”; for `O=C(O)c1ccccc1C(=O)OCc1ccccc1` it is “inactive”.

As to `CCCCCCCC[Si](OCC)(OCC)OCC`, the outcome was inactive. Same read-out and setting: the entry for `O=C(O)c1ccccc1-n1cc(C(=O)O)c(=O)c2cc(Nc3c(F)cc(F)cc3Cl)c(Cl)cc21` is “inactive”; for `CC(C)(O)c1ccc(CNC(=O)c2cccnc2Oc2ccc3nonc3c2)cc1` it is “inactive”; for `CCN(CC)C(=O)c1cc(S(=O)(=O)Cc2ccccc2)c(N2CCC(c3ccccc3)CC2)cc1N(CC)CCN(C)C` it is “inactive”.

Regarding `CO[C@H]1/C=C/O[C@@]2(C)Oc3c(C)c(O)c4c(O)c(c(/C=N/N5CCN(C)CC5)c(O)c4c3C2=O)NC(=O)/C(C)=C\C=C\[C@H](C)[C@H](O)[C@@H](C)[C@@H](O)[C@@H](C)[C@H](OC(C)=O)[C@@H]1C`, the result was inactive.

`Cc1ccc(C(C)C)cc1`: the outcome was inactive.

As to `Oc1ccc2ccccc2c1`, the outcome was inactive. For the compound `O=C(O)Cc1cc(I)c(Oc2ccc(O)c(I)c2)c(I)c1`, the AC50 is 29.9 µM (active).

`CC[C@H](NC(=O)c1cc(F)ccc1NS(=O)(=O)c1cccc2cccnc12)c1ccccc1`: the result was inactive. In the case of `CCOC(=O)O[C@H](C)OC(=O)c1ccc2c(c1)cc(C(=O)NC1CCN(C(C)C)CC1)n2Cc1cc(-c2ccc(Cl)s2)on1`, the concentration at half-maximal activity (AC50) is 6.7 µM (active). On to `CCCCCCCCCCCC[N+](C)(C)C`, for which the AC50 was 26.6 µM (active). As for `CC(=O)N1CCN(c2ccc(OC[C@H]3CO[C@](Cn4ccnc4)(c4ccc(Cl)cc4Cl)O3)cc2)CC1`, the half-maximal activity concentration (AC50) is 29.2 µM (active). In the case of `CCCC(=O)OCCC(C)C`, the outcome was inactive. As for `COc1cc(C(=O)NC2CCN(C)CC2)ccc1Nc1ncc2c(n1)N(C1CCCC1)CC(F)(F)C(=O)N2C`, the AC50 was 29.8 µM (active).

Turning to `Clc1ccccc1C(c1ccccc1)(c1ccccc1)n1ccnc1`, the AC50 is 6.57 µM (active). `CCCCCCCCN(C)CCCCCCCC`: the outcome was inactive. On the same count and under the same terms, the entry for `CCN(Cc1cccnc1)C(=O)c1cccc(Cl)c1[C@]1(C)C(=O)N(Cc2ccc(OC)cc2OC)c2ccc(Cl)cc21` is “inactive”; for `O=C1c2ccccc2C(=O)N1CCc1noc(-c2ccc(CN3CCCCCC3)s2)n1` it is “inactive”; for `O=C(OCCCCCCOC(=O)c1ccccc1)c1ccccc1` it is “inactive”. The same measure, in the same setting: the entry for `C[C@]12CC[C@@H]3c4ccc(O)cc4CC[C@H]3[C@@H]1CCC2=O` is “inactive”; for `CCCCCCCCCCCO` it is “inactive”.
